Test results taken from PubChem BioAssay (NCATS).
Where “and” joins values, the source holds several entries; their conditions need not be identical. Equal entries are not always repeated. Records with an inconclusive call do not appear. Calls of active or inactive are those of the source. Calls come from the whole dose curve; as a rule, active = well fitted curve in the direction sought with a large enough effect; inconclusive = small, poorly fitted or top-dose-only effect, or another doubt; inactive = no such curve, though single readings can be large or run the other way.

Experiment: qHTS Assay for Identifying Gametocytocidal Compounds (AID 743244);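 for max response: actives lower the fluorescent signal which means gametocytes are killed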
Conditions: P. falciparum 3D7 stage III-V gametocytes, alamarBlue, 72 h; max response: hits give low values
Summary of the method: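 In this qHTS viability screen, late-stage 3D7 gametocytes are incubated with compound for 72 h, then with alamarBlue for 24 h; reduced resorufin fluorescence marks killing.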
% is set by controls: 0 for no effect and ±100 for the full control effect; potency is the fitted concentration of half-maximal effect.

SMILES | max response | Potency
CC[C@H](O)C(C[C@H](C)N(C)C)(c1ccccc1)c1ccccc1 | -14.1% (inactive) | –
CCOC(=O)c1cncn1C(C)c1ccccc1 (stereo unspecified) | -8.82% (inactive) | –
CCCN(CCC)CCc1c[nH]c2ccccc12 | -3.32% (inactive) | –
CNC(C)Cc1ccc2c(c1)OCO2 (stereo unspecified) | -4.91% (inactive) | –
NC(N)=NN=C(/C=C/c1ccc([N+](=O)[O-])o1)/C=C/c1ccc([N+](=O)[O-])o1 | – | 7.94 µM (active)
CC(Cc1ccc2c(c1)OCO2)NO (stereo unspecified) | -6.74% (inactive) | –
CN1C[C@H](C(=O)N[C@]2(C)O[C@@]3(O)[C@@H]4CCCN4C(=O)[C@H](Cc4ccccc4)N3C2=O)C[C@@H]2c3cccc4[nH]cc(c34)C[C@H]21 | – | 2.35 µM (active)
CCC1(c2cccc(O)c2)CCCCN(C)C1 (stereo unspecified) | 11.4% (inactive) | –
CN(C)C(=O)Oc1cc(OC(=O)N(C)C)cc(C(O)CNC(C)(C)C)c1 (stereo unspecified) | 14.4% (inactive) | –
CC(C)NCC(O)c1ccc(N)c(C#N)c1 (stereo unspecified) | 9.7% (inactive) | –
CC(Cc1ccccc1)NCc1ccccc1Cl (stereo unspecified) | 9% (inactive) | –
C[N+]1(C)[C@@H]2CC[C@H]1CC(OC(=O)C(CO)c1ccccc1)C2 (stereo partly specified) | -7.22% (inactive) and -0.641% (inactive) | –
CC(C)=C[C@@H]1[C@@H](C(=O)OCc2coc(Cc3ccccc3)c2)C1(C)C | -1.71% (inactive) | –
C#C[C@]1(O)CC[C@H]2[C@@H]3CCC4=CC(=O)CCC4=C3C=C[C@@]21CC | -5.06% (inactive) | –
CNC(=O)NC(O)C(Cl)(Cl)Cl (stereo unspecified) | 8.2% (inactive) | –
NCc1cccnc1 | -3.33% (inactive) | –
